Our source for the AC50 and outcome values is PubChem BioAssay (EPA / NIEHS).

“And” between values parts separate entries of the source, which are not always exact repeats. Equal values may be shown once. Inconclusive results are not listed. A structure can be active in one record and inactive in another. The source made the active and inactive calls. Rule for the calls, unless noted: active = hit-call score of the fitted dose curve at least 0.9, where 1 is the maximum; inactive = score below 0.9.

Read-out in test [1]: Interleukin-8 (IL8), CXCL8 (gene 3576)
In words: BSK_3C_IL8: BioMAP Diversity Plus: 3C Assay for Interleukin-8 (IL8) Biomarker Activity (AID 2283020). The following applies: primary human endothelial cells (HUVEC); actives raise or lower the signal. In short, it runs like this:
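Using DMSO-treated wells as the baseline, bidirectional curve fitting was applied to ELISA-measured IL-8 from human umbilical vein endothelial cultures sampled 24 h after compound addition.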

Read-out in test [2]: Monokine induced gamma interferon (MIG), CXCL9 (gene 4283)
In words: BSK_3C_MIG: BioMAP Diversity Plus: 3C Assay for Monokine induced gamma interferon (MIG) Biomarker Activity (AID 2283021).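 For AC50: MIG protein level measured by immunoassay in the treated endothelial cultures.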 Conditions: primary human endothelial cells (HUVEC); actives raise or lower the signal. The procedure, abridged:
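ELISA-measured MIG in dosed HUVEC 3C cultures at 24 h, analysed by bidirectional fitting with DMSO defining baseline activity.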

For test [3], the target named is human Vitamin D Receptor (VDR), VDR (gene 7421) (UniProt P11473). In words: ATG_VDR_TRANS: Attagene TRANS-FACTORIAL HepG2 Assay for human Vitamin D Receptor (VDR) (AID 2283022; active = hit-call score of the fitted dose curve at least 0.9, where 1 is the maximum). In short, it runs like this: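 HepG2 cells were transiently transfected with GAL4-UAS reporter units and a chimeric VDR-Gal4 construct, then dosed for 24 hours. Reporter mRNA was quantified by RT-PCR, fluorescent labeling, HpaI digestion and capillary electrophoresis; gain of signal analysed vs DMSO.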

A short description of test [4]: BSK_3C_SRB: Viability Assessment in the BioMAP Diversity Plus: 3C Assay (AID 2283023).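 Note: fitted both ways against DMSO so a hit may be signal rise or drop.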 Conditions: primary human endothelial cells (HUVEC). The procedure, abridged:
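Human umbilical vein endothelial cells in the 3C system, treated 24 h. Total protein measured by 0.1% sulforhodamine B staining after 10% TCA fixation, read at 560 nm; bidirectional fit versus DMSO.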

Read-out in test [5]: Matrix Metallopeptidase 1 (MMP1), MMP1 (gene 4312)
In words: BSK_BE3C_MMP1: BioMAP Diversity Plus: BE3C Assay for Matrix Metallopeptidase 1 (MMP1) Biomarker Activity (AID 2283024). The following applies: primary human bronchial epithelial cells; actives raise or lower the signal. In short, it runs like this: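 In this multiplexed primary-cell system, human bronchial epithelium received chemicals for 24 h before an ELISA for MMP1. Values reflect bidirectional fits normalised to the DMSO baseline.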

Test [6] can be described thus: BSK_3C_Vis: BioMAP Diversity Plus: 3C Assay for Morphology Visualization (AID 2283025).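 For AC50: light microscopy image of cell morphology used as background control.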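 Note: fitted both ways so gain or loss versus DMSO counts.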 The following applies: primary human endothelial cells (HUVEC). The procedure, abridged: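 Light-microscopy morphology readout, 24 h exposure, human primary umbilical vein endothelium; analysed relative to DMSO with bidirectional fitting.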
Read-out in test [7]: Pselectin, SELP (gene 6403)
The test can be described thus: BSK_4H_Pselectin: BioMAP Diversity Plus: 4H Assay for Pselectin Biomarker Activity (AID 2283026). Conditions: primary human endothelial cells (HUVEC); actives raise or lower the signal. In short, it runs like this: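 Bidirectional fits against DMSO gave the endpoint. Cells: primary human umbilical vein endothelium, chemical-treated for 24 h before ELISA detection of P-selectin.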

Test [8] is described as follows: BSK_4H_SRB: Viability Assessment in the BioMAP Diversity Plus: 4H Assay (AID 2283027).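 For AC50: curves fitted both ways versus DMSO so AC50 may be loss or gain.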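 Note: cells exposed to compound for 24 h before staining.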 Conditions: primary human endothelial cells (HUVEC). In short, it runs like this:
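Cytotoxicity readout: sulforhodamine B (0.1%) staining of total protein after 10% TCA fixation, measured at 560 nm in human umbilical vein endothelium at 24 h. DMSO set the baseline; fitting was bidirectional.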

A short description of test [9]: BSK_BE3C_SRB: Viability Assessment in the BioMAP Diversity Plus: BE3C Assay (AID 2283028).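 For AC50: fitted both ways so AC50 may mark signal gain or loss versus DMSO.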 The following applies: primary human bronchial epithelial cells. The procedure, abridged:
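Human bronchial epithelial primary cells in confluent culture, 24 h after chemical dosing; total protein by 0.1% SRB staining after 10% TCA fixation, read at 560 nm. Bidirectional fitting versus DMSO baseline.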

Read-out in test [10]: Thrombomodulin, THBD (gene 7056)
The test can be described thus: BSK_3C_Thrombomodulin: BioMAP Diversity Plus: 3C Assay for Thrombomodulin Biomarker Activity (AID 2283029). The following applies: primary human endothelial cells (HUVEC); actives raise or lower the signal. In short, it runs like this: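 In a multiplexed primary-cell system, human umbilical vein endothelium received chemical and was assayed 24 h later for thrombomodulin by ELISA. Parallel cultures were SRB-stained (0.1% SRB after 10% TCA fixation, read at 560 nm) to flag cytotoxicity.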

Read-out in test [11]: Urokinase-type plasminogen activator receptor (uPAR), PLAUR (gene 5329)
The test can be described thus: BSK_4H_uPAR: BioMAP Diversity Plus: 4H Assay for Urokinase-type plasminogen activator receptor (uPAR) Biomarker Activity (AID 2283030). The following applies: primary human endothelial cells (HUVEC); actives raise or lower the signal. The procedure, abridged: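 Human umbilical vein endothelial cells in the 4H system, 24 h after chemical dosing. Cell-surface uPAR measured by ELISA, fitted in both directions versus DMSO; cytotoxicity checked by SRB total protein in parallel cultures.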

Read-out in test [12]: Vascular endothelial growth factor receptor 2 (Homo sapiens) (UniProt P35968)
In words: BSK_4H_VEGFRII: BioMAP Diversity Plus: 4H Assay for Vascular endothelial growth factor receptor 2 (VEGFR2) Biomarker Activity (AID 2283031).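 For AC50: cell-surface VEGFR2 protein level quantified by ELISA.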 Conditions: primary human endothelial cells (HUVEC); actives raise or lower the signal. In short, it runs like this: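 Primary human umbilical vein endothelial cells (4H system), 24 h exposure; cell-surface VEGFR2 measured by ELISA. Bidirectional fitting versus DMSO; cytotoxicity checked in parallel by SRB total-protein staining.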

Read-out in test [13]: Human Leukocyte Antigen - DR isotype (HLADR), HLA-DRA (gene 3122)
The test can be described thus: BSK_BE3C_HLADR: BioMAP Diversity Plus: BE3C Assay for Human Leukocyte Antigen - DR isotype (HLADR) Biomarker Activity (AID 2283032). The following applies: primary human bronchial epithelial cells; actives raise or lower the signal. The procedure, abridged: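 BioMAP BE3C format: human bronchial epithelium, 24 h compound treatment, ELISA detection of HLA-DR, with bidirectional analysis relative to DMSO.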

Read-out in test [14]: Vascular cell adhesion molecule 1 (VCAM1), VCAM1 (gene 7412)
In words: BSK_4H_VCAM1: BioMAP Diversity Plus: 4H Assay for Vascular cell adhesion molecule 1 (VCAM1) Biomarker Activity (AID 2283033).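 For outcome: cell-surface VCAM-1 protein measured by ELISA.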 The following applies: primary human endothelial cells (HUVEC); actives raise or lower the signal. The procedure, abridged:
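In this human endothelial (HUVEC) system, biomarker ELISA was run 24 h after compound addition, and total protein in parallel wells was assessed by SRB at 560 nm; DMSO served as negative control.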

Read-out in test [15]: Interferon-gamma inducible Protein 10 (IP10), CXCL10 (gene 3627)
The test can be described thus: BSK_BE3C_IP10: BioMAP Diversity Plus: BE3C Assay for Interferon-gamma inducible Protein 10 (IP10) Biomarker Activity (AID 2283034). Conditions: primary human bronchial epithelial cells; actives raise or lower the signal. In short, it runs like this:
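BE3C cells (human bronchial epithelial, primary); 24 h exposure; ELISA for IP-10; DMSO-referenced bidirectional fit.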

Read-out in test [16]: Monokine induced gamma interferon (MIG), CXCL9 (gene 4283)
The test can be described thus: BSK_BE3C_MIG: BioMAP Diversity Plus: BE3C Assay for Monokine induced gamma interferon (MIG) Biomarker Activity (AID 2283035). Conditions: primary human bronchial epithelial cells; actives raise or lower the signal. The procedure, abridged: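 hu bronchial epithelial 1° cells, 24 h cpd; MIG by ELISA; bidirectional fit, DMSO = baseline.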

Read-out in test [17]: Transforming growth factor beta 1 (TGFb1), TGFB1 (gene 7040)
In words: BSK_BE3C_TGFb1: BioMAP Diversity Plus: BE3C Assay for Transforming growth factor beta 1 (TGFb1) Biomarker Activity (AID 2283036;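 for outcome: TGF-b1 protein level measured by ELISA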). The following applies: primary human bronchial epithelial cells; actives raise or lower the signal. The procedure, abridged:
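TGF-b1 measured via ELISA, 24 h after chemical dosing of human bronchial epithelial cells (BE3C). Overt cytotoxicity assessed in parallel by SRB (0.1%, TCA-fixed, 560 nm); analysis bidirectional relative to DMSO.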

Read-out in test [18]: urokinase plasminogen activator (uPA), PLAU (gene 5328)
The test can be described thus: BSK_BE3C_uPA: BioMAP Diversity Plus: BE3C Assay for urokinase plasminogen activator (uPA) Biomarker Activity (AID 2283038).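 For outcome: uPA protein level quantified by ELISA in cell cultures; uPA read one day after compound addition.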 Conditions: primary human bronchial epithelial cells; actives raise or lower the signal. The procedure, abridged: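 Primary human bronchial epithelial cells, uPA measured by ELISA 24 h after dosing. Bidirectional change relative to DMSO; cytotoxicity checked in parallel cultures by sulforhodamine B total-protein staining.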

Read-out in test [19]: Urokinase-type plasminogen activator receptor (uPAR), PLAUR (gene 5329)
In words: BSK_BE3C_uPAR: BioMAP Diversity Plus: BE3C Assay for Urokinase-type plasminogen activator receptor (uPAR) Biomarker Activity (AID 2283039).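 For outcome: cells exposed to compound for one day before measurement.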 Conditions: primary human bronchial epithelial cells; actives raise or lower the signal. The procedure, abridged: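 Chemically treated human bronchial epithelial cells (lung primary) are assayed for uPAR by ELISA after 24 h, with data fitted in both directions using DMSO as negative control.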

Read-out in test [20]: Plasminogen activator inhibitor-1 (PAI1), SERPINE1 (gene 5054)
In words: BSK_BE3C_PAI1: BioMAP Diversity Plus: BE3C Assay for Plasminogen activator inhibitor-1 (PAI1) Biomarker Activity (AID 2283037). The following applies: primary human bronchial epithelial cells; actives raise or lower the signal. The procedure, abridged: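 In this multiplexed primary-cell system, bronchial epithelial cells receive test chemical and are sampled at 24 h. PAI-1 is read by ELISA, with DMSO serving as negative control for bidirectional fitting.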

human Vitamin D Receptor (VDR), VDR (gene 7421), sequence (P11473 whole entry, looked up, the tested form may be a part): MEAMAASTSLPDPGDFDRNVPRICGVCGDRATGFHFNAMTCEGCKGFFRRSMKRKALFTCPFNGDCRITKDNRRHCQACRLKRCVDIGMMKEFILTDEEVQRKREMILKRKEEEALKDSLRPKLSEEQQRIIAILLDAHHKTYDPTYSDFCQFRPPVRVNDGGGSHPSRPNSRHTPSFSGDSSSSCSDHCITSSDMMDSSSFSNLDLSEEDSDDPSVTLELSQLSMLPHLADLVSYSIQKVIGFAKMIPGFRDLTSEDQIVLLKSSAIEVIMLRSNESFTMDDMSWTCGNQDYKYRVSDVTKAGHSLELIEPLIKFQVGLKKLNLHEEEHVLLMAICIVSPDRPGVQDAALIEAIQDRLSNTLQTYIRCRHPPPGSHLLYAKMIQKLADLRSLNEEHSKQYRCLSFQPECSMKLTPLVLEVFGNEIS

Turning to `O=[N+]([O-])c1cc(C(F)(F)F)c(Cl)c([N+](=O)[O-])c1Nc1ncc(C(F)(F)F)cc1Cl`, the AC50 in test [1] is 3.36 µM (active) and 4.25 µM (active); in test [2] it was 3.73 µM (active) and 5.09 µM (active); in test [4] it was 1.49 µM (active); in test [5], 3.93 µM (active); in [6], 1.5 µM (active) and 2.12 µM (active); in [7] it was 1.18 µM (active) and 2.13 µM (active). Also, the AC50 was 1 µM (active) and 2.39 µM (active) in test [8]; 1.79 µM (active) and 4.1 µM (active) in [9]; 774 nM (active) and 2.49 µM (active) in [10]; 1.4 µM (active) and 2.25 µM (active) in test [11]; 1.2 µM (active) in test [12]; 1.52 µM (active) and 3.78 µM (active) in test [13]. Further, the half-maximal activity concentration (AC50) in test [14] was 1 µM (active) and 2.33 µM (active); in test [15], 1.23 µM (active) and 4.77 µM (active); in [16], 4.03 µM (active) and 7.17 µM (active); in test [17], 2.51 µM (active) and 9.94 µM (active); in [18], 2.19 µM (active) and 1.62 µM (active); in test [19], 7.71 µM (active) and 8.37 µM (active). The molecule was called inactive in test [3], in [4] and in test [12].
As for `COP(=O)(NC(C)=O)SC` (stereo not given), the result in [1], in test [2], in test [3], in test [5], in test [6] and in test [7] was inactive. Moreover, the outcome in test [8], in test [9], in test [10], in test [11], in test [12] and in [13] was inactive. Besides, the result in test [14], in [15], in test [16], in test [17], in [18] and in test [19] was inactive. For the same molecule, the AC50 in test [4] was 5.17 µM (active).
For `CCOC(=O)COc1cc(-c2nn(C)c(OC(F)F)c2Cl)c(F)cc1Cl`, the result in test [1], in [2], in test [3], in test [4], in [5] and in test [6] was inactive. For the same molecule, the outcome in [8], in [9], in [10], in test [11], in test [12] and in [13] was inactive. Further, the result in test [14], in test [15], in [16], in test [17], in test [20] and in [18] was inactive. Also, the outcome in test [19] was inactive. Besides, the AC50 in test [7] was 6.73 µM (active).
For `CSc1nc(NC(C)C)nc(NC(C)C)n1`, the outcome in test [1], in [2], in test [3], in [5], in [6] and in [7] was inactive. In addition, the outcome in [8], in test [9], in test [10], in test [11], in test [12] and in test [13] was inactive. Besides, the outcome in test [14], in test [15], in [16], in [17], in test [20] and in test [18] was inactive. The result in [19] was inactive. Moreover, the AC50 in test [4] was 14 µM (active).
For the molecule `CC1(C(=O)Nc2ccc(O)c(Cl)c2Cl)CCCCC1`, the result in test [1], in test [2], in [3], in test [4], in test [5] and in test [6] was inactive. Moreover, the outcome in [7], in test [8], in test [10], in [11], in test [12] and in [13] was inactive. The outcome in [14], in test [15], in [16], in test [17], in test [20] and in test [18] was inactive. In test [19], the outcome was inactive. The AC50 in [9] is 17.8 µM (active).
For the molecule `CCOP(=S)(Oc1cnc(C(C)(C)C)nc1)OC(C)C` (stereo not given), the AC50 in [1] is 30.2 µM (active); in test [2], 34.2 µM (active); in test [4] it was 35.5 µM (active); in [6], 39.8 µM (active); in [7], 32 µM (active); in test [8] it was 34.1 µM (active). Also, the AC50 was 31.9 µM (active) in test [12] and 36.8 µM (active) in test [14]. Further, the molecule was called inactive in [3], in [5], in test [9], in test [10], in test [11] and in test [13]. Moreover, the outcome in test [15], in [16], in test [17], in test [20], in [18] and in [19] was inactive.
